Compound activity: PubChem BioAssay, National Center for Advancing Translational Sciences (NCATS)
The full list was thinned out, with hits kept by preference.
KDM5B inh – blocks human KDM5B histone demethylase activity. AID 1347165. KDM5B demethylase, FDH-coupled NADH fluorescence (FDH is formaldehyde dehydrogenase). 220,000 tested, 2.6% active. Potency, µM (series often up to 57.7 µM), usual class: inhibitors. Q9UGL1; active = well fitted inhibition curve with a large enough effect; also: nearly all actives have a fitted effect of over 70% in size
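Here, H3K4me3 peptide (12.5 µM in substrate mix) is demethylated by KDM5BΔAP, 200 nM final, after 10 min compound exposure. Formaldehyde product is coupled through FDH (0.25 U/mL in mix) to NADH fluorescence; 30-min ΔRFU feeds dose-response curves.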
Of the large screens only hits and unclear results are named; the others gave an inactive call.

CC(C)NC(=O)N1CCN(C(=O)NC2CCCCC2)[C@@H](C(=O)N[C@H](Cc2c[nH]c3ccccc23)C(N)=O)C1	none
Cc1c(Cl)cccc1NCC(=O)N1CCNC1=O	none
COCC1CCN(C(=O)[C@@H]2CN(c3cnccn3)C[C@H]2COC)CC1	KDM5B inh 25µM
Cc1nc(CN2C[C@H](C(=O)Nc3ccccc3)C[C@@H]2c2ccc(F)cc2)cs1	KDM5B inh 35.5µM
CN(CC(O)COc1ccccc1CN1CCCOCC1)C1CCCCC1 (centres undefined)	none
COCC(=O)Nc1ccc(-c2noc([C@@H]3CCCN3C(C)C)n2)cn1	none
Cc1noc(-c2ccccc2Cl)c1C(=O)NCCOc1ccccc1	none
CC(NC(=S)NCCc1ccccc1)c1ccc(C(C)(C)C)cc1 (centres undefined)	none
Cc1cccc(OCCCN)c1	none
CC(C)N(CC(=O)NC(N)=O)Cc1ccccc1	none
O=C(NCC1CC1)C1CN(Cc2ccccc2)C(=O)N1 (centres undefined)	none
O=C(c1cccc(Cl)c1)N1CCC2(CC1)CC(=O)N(c1ccccc1)c1ccccc1O2	none
O=C(Oc1c2c3c(noc3c3ccccc13)C(Oc1ccccc1)=CC2=O)c1cccc(F)c1	none
O=C(Nc1cccc(-c2nc3cc(Cl)ccc3o2)c1)c1cccc(F)c1	none
COc1ccc(OCC(=O)N2CCN(C(=O)c3cccc(OC)c3)CC2)cc1	none
Cc1ccc(-n2nnnc2CNC(=O)c2ccccc2F)cc1C	none
CC(C)Cn1nc(C(=O)Nc2ccc(I)cc2)c2ccccc2c1=O	none
COC(=O)CNC(=O)c1cc(-c2ccccc2OC)nc2c1cnn2C	none
Cc1cc(C)c(S(=O)(=O)Nc2ccc3oc(C)nc3c2)c(C)c1	none
O=c1n(-c2cccc(Cl)c2)nc2n1CCN(Cc1ccccc1)C2	KDM5B inh 89.1µM
CC(C)C(=O)N1N=C(c2ccc(Cl)cc2Cl)CC1c1ccc2nccnc2c1 (centres undefined)	none
Clc1cccc(CN2CC[C@H](c3nc4ncccc4[nH]3)C2)c1	none
CC(=O)NC[C@H]1CCN(S(=O)(=O)c2ccc(F)c(Cl)c2)C[C@H]1N(C)C	none
C=CCNC(=O)N[C@H]1CO[C@H]2[C@@H]1OC[C@@H]2Nc1nccc(-c2ccc(OC)cc2)n1	KDM5B inh 35µM
Cc1ccc(-c2noc(CNC(=O)COc3cccc(C)c3)n2)cc1	none
Cc1cc(N2CCC3(CC2)C(C(=O)O)CC(=O)N3C)ccn1 (centres undefined)	none
Cc1nnc(-c2cc(C(=O)NC3CCOCC3)ccn2)n1CCc1ccccc1	none
COc1ccc(-c2nn3c(-c4ccccc4)nnc3c3ccccc23)cc1	none
CCc1ccc(-c2nc(SC(C(=O)N(CC)CC)c3ccccc3)n[nH]2)cc1 (centres undefined)	none
CC(Sc1nnc(Nc2cccc(Cl)c2)s1)C(=O)N(C)c1ccccc1 (centres undefined)	none
COCCn1c2c(c(=O)n1-c1ccccc1)CCN(Cc1ccncc1Cl)C2	KDM5B inh 35µM
O=C(c1ccc(Cl)cc1)N1CCC(n2cc(-c3ccccn3)[nH]c2=O)CC1	KDM5B inh 44.7µM
COCCNC(=O)[C@H]1C[C@H](Oc2ccccc2)CN1C(=O)c1cccc(OC)c1	none
CCC(=O)Nc1ccc2c(c1)nc(CCn1ccnc1C)n2C	none
CCN(CC)C(CNC(=O)Cc1ccccc1OC)c1ccsc1 (centres undefined)	none
Cc1cccc(C(=O)NCc2nnc(SCC(=O)NC3CCCCC3)n2-c2ccccc2)c1	none
CN1CCC(C2CCN(S(=O)(=O)c3cc(F)ccc3F)C2)CC1 (centres undefined)	none
CC(=O)Nc1ccc(S(=O)(=O)N[C@H]2CO[C@H]3[C@@H]2OC[C@H]3OC(=O)Nc2ccc(Oc3ccccc3)cc2)cc1	none
O=C(Cc1cccc(F)c1)N1CC(F)(F)C[C@H]1c1nc(C2CC2)no1	none
O=C(O)CNS(=O)(=O)c1ccc(Cl)cc1	none
CCC(=O)N1CCc2ccc(C(=O)NC3CCCCC3)cc21	none
CCCCn1cc(S(=O)(=O)c2ccc(OCC)cc2)c(=O)c2cc(C)ccc21	none
Cc1cccc(NC(=O)Cn2ccn3nc4c(c3c2=O)CCCC4)c1C	KDM5B inh 28.2µM
CC(=O)N1CCC2(COc3ncccc3[S+](=O)([O-])N2)C1 (centres undefined)	none
O=C1Nc2ccccc2C12CCN(Cc1ccc(F)cc1)C2 (centres undefined)	none
CC(=O)Nc1c(-c2ccc(C)cc2)c(C)nn1-c1ccc(C(=O)NCc2ccco2)cc1	none
COc1cc(/C=C/C(=O)c2ccc(C)cc2OC)ccc1OC(F)F	none
CCN(Cc1ccccc1)C(=O)CSc1nc2cn(CC)nc2c(=O)n1Cc1ccc(C)cc1	none
CCCOc1c(/C=N/O)cccc1OC	none
CCN(CC)C(=O)C[C@@H]1CCNC[C@@H]1Cc1cc(CC2CCCCC2)on1	none
C=CCNC(=O)c1c[nH]c2cccnc12	KDM5B inh 126µM
CC(C)n1nc(OC(C)(C)C(=O)NC2CC2)c2cc(CN3CCOCC3)ccc21	KDM5B inh 31.6µM
CNC(=O)[C@@H](Cc1ccccc1)N1CCC[C@H]1C(=O)NCc1cccnc1	none
CCOc1nccnc1NC1CCN(C(=O)c2cccn2C)CC1	KDM5B inh 28µM
COCc1cn([C@H]2CO[C@H]3[C@@H]2OC[C@H]3OC(=O)Nc2ccc(C)cc2)nn1	none
Fc1ccc(CNC(=S)Nc2cccc(F)c2)cc1	none
C=C(Cl)CN1CCC(CNC(C)=O)CC1	none
Cc1ccc2nc(C)cc(C(=O)OCC(=O)c3ccc(C)c([N+](=O)[O-])c3)c2c1	none
COc1ccc(-c2noc(-c3nc(Cc4cccc(F)c4)no3)n2)cc1	KDM5B inh 28µM
COc1nc2c(cc1CNC(=O)c1cccnc1C)C(=O)N(C1CCCC1)C2	none
Cc1ccccc1C(=O)N1CCCCC12Cc1ccccc1NC2=O (centres undefined)	none
COCCO[C@H]1C(=O)N(C2CCN(C(=O)c3cccn3C)CC2)[C@H]1c1ccncc1	none
O=C(c1cccc2[nH]ccc12)N1CCC(c2noc(C3CC3)n2)C1 (centres undefined)	KDM5B inh 22.4µM
COCCN1Cc2[nH]nc(-c3cccc(NC(C)=O)c3)c2CC1=O	none
COc1ccc(-c2ccnc(N[C@H]3CO[C@H]4[C@@H]3OC[C@H]4OCC(=O)N(C)C)n2)cc1	KDM5B inh 35µM
Cn1cnc2c1c(=O)n(CC(=O)Nc1ccc(N3CCCCCC3)cc1)c(=O)n2C	none
Cc1ccc(-n2nc3n(c2=O)CCN(C(=O)c2ccc(Cl)nc2)C3)cc1	KDM5B inh 25µM
CN(CC(=O)NC(N)=O)Cc1ccsc1	none
COc1cc2c(cc1CN1CCCC(CO)(CC=C(C)C)C1)OCCO2 (centres undefined)	none
Cc1cc(C(C#N)c2ccc(Cl)cc2)c(Cl)cc1NC(=O)CCCc1ccccc1 (centres undefined)	none
CCOC(=O)C(NC(=O)c1cccnc1)(Nc1cc(Cl)ccc1OC)C(F)(F)F (centres undefined)	none
CC(NC(=O)C1CCN(C(=O)c2cccc3ccccc23)CC1)c1ccc(F)cc1 (centres undefined)	none
CCC(C)NC(=O)Nc1sc(C)c(C)c1C#N (centres undefined)	none
COc1ccc(CCc2nc3nccc(-c4cccs4)n3n2)cc1	none
Cc1nc(CSc2nccc(C(F)(F)F)n2)cs1	none
Cc1nonc1C1CCCN1c1ccc(-c2nc(COc3ccccc3)no2)cn1 (centres undefined)	KDM5B inh 28µM
C=CCCC(CN1CCCC1)Oc1cc(N2CCOCC2)ncn1 (centres undefined)	none
O=C(Nc1cc(-c2cccc(F)c2)no1)c1noc2c1COc1ccccc1-2	none
C=CCNC(=O)c1ccn2nccc2c1	none
